ELG1 repair inh: qHTS screen for small molecules that inhibit ELG1-dependent DNA repair in human embryonic kidney (HEK293T) cells expressing luciferase-tagged ELG1; HEK293T ELG1-luciferase reporter, luminescence, 16 h; DNA damage induced by 5-fluorouridine; Potency, µM (titrated, usually from 46.1 µM), for inactives: top-dose activity change, negative = inhibition, usual class: inhibitors; actives 2.3% (n = 330,000); AID 504467, 2011; further: potency means the concentration at half of the fitted maximal effect; on the % scale 0 is the no-effect control and ±100 the full control effect; nearly all actives have a fitted effect of over 55% in size
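Cells (2,000 per well) received 5-fluorouridine plus test compound or DMSO and were incubated 16 hr at 37 °C, 5% CO2. Luciferase activity was read by luminescence 30 min after ONE-Glo addition; signal suppression marked inhibition of damage-induced ELG1 function.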
FUS yeast rescue: qHTS for Suppressors of FUS Proteinopathy: Primary screen using FUS-linked yeast assay; actives 0.24% (n = 390,000); Potency, µM (doses to about 76.6 µM), most hits filed as activators; S. cerevisiae FUS-expressing, growth rescue, OD600, 24 h;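 further: potency means the concentration at half of the fitted maximal effect; plate controls were DMSO vehicle for no effect and reference control for full effect; nearly all actives have a fitted effect of over 55% in size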
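Galactose (2%) drives FUS expression in yeast precultured in raffinose; seeding density OD 0.005. Test compounds incubated 24hr at 30C and 99% humidity before absorbance at 600 nm was measured.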
Giardia kill: Small Molecules that selectively kill Giardia lamblia: qHTS. Giardia lamblia trophozoite viability. activity change, % at 7.66 µM, hits read low. actives 0.15% (n = 340,000). AID 540267, 2011; in the data active means activity change below about -80%; inconclusive means between about -30% and that limit;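 further: parasites exposed to compound for two days anaerobically before the ATP read; on the % scale 0 is the no-effect control and ±100 the full control effect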
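Luminescence from cellular ATP indicates surviving trophozoites (100 cells/well) following 48 hrs anaerobic compound treatment at 37 deg C; signal develops 15-30 min at room temperature.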
TRPV1 potentiator: HTS Assay for Compounds that Act as Potentiators of the Vanilloid Receptor 1; Transient receptor potential cation channel subfamily V member 1 (Homo sapiens), Q8NER1; TRPV1-expressing cells, Fluo-8 calcium influx, capsaicin EC20 potentiation; potentiation, % at 8.33 µM; actives 0.02% (n = 320,000); in the data active means potentiation above about 80%; inconclusive means between about 30% and that limit; further: 0% is about no effect
Target sequence (Q8NER1 whole entry, looked up): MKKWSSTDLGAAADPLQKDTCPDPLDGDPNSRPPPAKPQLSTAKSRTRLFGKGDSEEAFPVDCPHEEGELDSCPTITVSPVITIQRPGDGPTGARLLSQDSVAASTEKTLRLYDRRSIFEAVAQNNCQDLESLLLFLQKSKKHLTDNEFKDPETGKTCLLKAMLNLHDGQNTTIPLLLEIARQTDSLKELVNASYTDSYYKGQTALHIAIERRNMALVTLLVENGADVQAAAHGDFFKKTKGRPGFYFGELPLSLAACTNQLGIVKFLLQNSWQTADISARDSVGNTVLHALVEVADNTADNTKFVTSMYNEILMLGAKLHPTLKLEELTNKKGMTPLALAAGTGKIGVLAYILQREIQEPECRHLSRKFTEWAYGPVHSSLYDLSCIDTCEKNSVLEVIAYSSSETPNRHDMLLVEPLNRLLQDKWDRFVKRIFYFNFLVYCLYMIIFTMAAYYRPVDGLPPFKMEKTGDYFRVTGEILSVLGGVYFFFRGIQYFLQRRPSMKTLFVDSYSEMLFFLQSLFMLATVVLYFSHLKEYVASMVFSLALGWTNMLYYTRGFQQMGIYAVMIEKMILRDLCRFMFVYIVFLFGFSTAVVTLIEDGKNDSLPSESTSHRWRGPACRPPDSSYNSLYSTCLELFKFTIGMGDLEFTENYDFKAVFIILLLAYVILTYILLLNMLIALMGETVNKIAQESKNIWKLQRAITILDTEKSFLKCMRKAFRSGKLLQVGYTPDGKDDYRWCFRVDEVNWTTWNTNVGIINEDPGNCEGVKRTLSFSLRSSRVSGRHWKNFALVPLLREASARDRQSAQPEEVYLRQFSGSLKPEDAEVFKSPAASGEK
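Cells expressing TRPV1 were dye-loaded with Fluo-8 and read kinetically: 10 s baseline, 3 min after compound (agonist portion), then 2 min after EC20 capsaicin (allosteric enhancer portion). Calcium-bound dye fluorescence at 480/520 nm.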
TRPV1 ag: HTS Assay for Compounds that Act as Agonists of the Vanilloid Receptor 1 | Transient receptor potential cation channel subfamily V member 1 (Homo sapiens), Q8NER1 | TRPV1-expressing cells, Fluo-8 calcium influx, agonist mode | activation, % at 8.33 µM | actives 0.19% (n = 320,000); in the data active means activation above about 80%; inconclusive means between about 30% and that limit; further: 0% is about no effect
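Cells expressing TRPV1 were dye-loaded with Fluo-8 and read kinetically: 10 s baseline, 3 min after compound (agonist portion), then 2 min after EC20 capsaicin (allosteric enhancer portion). Calcium-bound dye fluorescence at 480/520 nm.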
An asterisk follows results filed as active; i = inactive; u = inconclusive; x = no result shown. Rows were chosen to be rich in hits. Some 2.3% of all compounds tested hit in one or more screens of this group. Unless noted, the call rests on the fitted dose curve; in most records, active means well fitted curve in the direction sought with a large enough effect; inconclusive means small, poorly fitted or top-dose-only effect, or another doubt; inactive means no such curve, though single readings can be large; an effect the other way counts as inactive or inconclusive.

SMILES	ELG1 repair inh	FUS yeast rescue	Giardia kill	TRPV1 potentiator	TRPV1 ag
Cn1c(SCC(=O)NCC2CCCO2)nc2c([nH]c3ccccc32)c1=O (configuration not stated)	u	i	-3	3	0
COc1ccc(-c2noc(CSCC(=O)Nc3ccc(C)cc3Br)n2)cc1OC	x	i	x	x	x
O=C1c2cccc(OCC(=O)N3N=C(c4cccs4)CC3c3ccc(F)cc3)c2CCN1Cc1cccnc1 (configuration not stated)	18µM*	x	-10	-10	0
Cc1cc(Nc2cccc(Cl)c2C)n2nc(Cc3ccccc3)nc2n1	x	i	x	x	x
COc1ccc(Cn2c(SCc3ccc(C(=O)NCc4cccs4)cc3)nc3cccnc32)cc1	x	i	x	x	x
CCSc1nc(=O)c2c(n1C)NC(=O)CC2c1ccc(O)cc1OC (configuration not stated)	x	i	x	x	x
COc1ccccc1CNC(=O)c1ccc(N2Cc3cccc(OC)c3Oc3ncccc32)s1	x	i	x	x	x
CC1(C)NC(=O)N(CC(O)CN(Cc2ccccc2)Cc2ccccc2)C1=O (configuration not stated)	2%	i	-6	-3	83*
O=C(CSc1ncnc2nc[nH]c12)N1CCN(c2ccc(Cl)cc2)CC1	18µM*	i	0	1	u
COc1ccc(-c2noc(N3CCC(C(=O)Nc4ccc(OC)cc4OC)CC3)n2)cc1	13µM*	i	-11	2	u
COc1ccc(S(=O)(=O)Nc2ccc3c(c2)C(=O)N([C@@H](C)CO)C[C@H](C)[C@H](CN(C)S(=O)(=O)c2ccc(F)cc2)O3)cc1	21µM*	u	-12	x	x
CCOc1ccccc1NC(=O)c1ccc(F)c(S(=O)(=O)N2CCC3(CC2)OCCO3)c1	21µM*	i	-4	-10	10
COc1cc(OC)cc(C(=O)Nc2ccc(N3CCN(C(=O)c4cccs4)CC3)cc2)c1	15µM*	i	18	-5	0
Cc1ccc(-n2c3nc(=O)[nH]c(=O)c-3cc3c(C)nn(-c4ccccc4)c32)cc1Cl	x	i	x	x	x
CCCCn1c(=O)c2oc3ccccc3c2n(Cc2ccc(C)cc2)c1=O	x	i	x	x	x
COc1cccc(N=c2oc3cc(O)ccc3cc2C(=O)NCC2CCCO2)c1 (configuration not stated)	4.1µM*	i	-1	-12	u
Cc1cc2cc(C(c3nnnn3Cc3ccco3)N3CCc4ccccc4C3)c(=O)[nH]c2cc1C (configuration not stated)	u	14µM*	-1	25	1
Cc1ncc([N+](=O)[O-])n1CCOC(=O)NC(NCc1ccccc1Cl)C(Cl)(Cl)Cl (configuration not stated)	0%	x	-119*	2	-2
O=C(NNC(=O)c1ccccc1OCc1ccc(F)cc1)c1ccccc1O	2.3µM*	x	-8	-11	u
Cc1ccc(-c2cc(N)n[nH]2)cc1	14%	28µM*	-10	6	3
COC(CNC(=O)CCc1c(C)nc2c(c(C)nn2-c2ccc(C)cc2)c1C)OC	-27%	i	-5	-21	82*
CC1CCN(C2=NC(=O)/C(=C/c3ccccc3F)S2)CC1	u	i	-8	-4	88*
O=S1(=O)C2CC3C=CC2(O3)C(O)C(Cc2ccccc2)N1Cc1cccc(F)c1 (configuration not stated)	x	x	20	x	x
CN(C)c1nc(-c2ccccn2)nnc1-c1ccccc1	u	i	-8	-7	2
Cc1cc(OC(C)C(=O)N2CCN(CCc3ccccn3)CC2)ccc1Cl (configuration not stated)	x	i	x	x	x
Cc1ccc(Cl)cc1S(=O)(=O)N1CCC(C(=O)NC2CCN(Cc3ccccc3)CC2)CC1	5.2µM*	i	28	0	3
CC(C)(C)C(=O)NCCc1nc2ccccc2n1CCCCOc1ccc(Cl)cc1	x	i	x	x	x
COc1cc(C(=O)OCC(=O)NCc2ccc(F)cc2)cc(NC(=O)c2cccs2)c1OC	21µM*	i	-2	-32	u
